# According to PubChem BioAssay (NCATS):
# Results filed as inconclusive are left out. Values without a mark were called inactive. Activity calls are given as the source filed them. Calls come from the whole dose curve; as a rule, active = well fitted curve in the direction sought with a large enough effect; inconclusive = small, poorly fitted or top-dose-only effect, or another doubt; inactive = no such curve, though single readings can be large; an effect the other way counts as inactive or inconclusive.
# Experiments:
# [1] = Quantitative High-Throughput drug screen in 47 multiple myeloma cell lines against the NCATS MIPE library collection: KHM11_PLB cell viability assay (AID 1918962); note: nearly all actives have a fitted effect of over 35% in size
# How it was run: (§1)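 qHTS of the MIPE 4.0 collection: 500 myeloma cells/well, 48 h drug exposure at 37C in 5% CO2, then CellTiter-Glo for 5 min at room temperature before luminescence reading.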
# [2] = Quantitative High-Throughput drug screen in 47 multiple myeloma cell lines against the NCATS MIPE library collection: JIM3_ECACC cell viability assay (AID 1918963; note: nearly all actives have a fitted effect of over 35% in size)
# How it was run: as §1
# [3] = Quantitative High-Throughput drug screen in 47 multiple myeloma cell lines against the NCATS MIPE library collection: INA6_PLB cell viability assay (AID 1918965; note: nearly all actives have a fitted effect of over 55% in size)
# How it was run: (§2)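 Luminescent ATP measurement with CellTiter-Glo gives viability, scaled between DMSO-only wells (100%) and media-only wells (0%). Cells, 500 per well, faced library compounds for 48 hours at 37C.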
# [4] = Quantitative High-Throughput drug screen in 47 multiple myeloma cell lines against the NCATS MIPE library collection: JJN3_DSMZ cell viability assay (AID 1918966; note: nearly all actives have a fitted effect of over 50% in size)
# How it was run: as §2
# [5] = Quantitative High-Throughput drug screen in 47 multiple myeloma cell lines against the NCATS MIPE library collection: H1112_PLB cell viability assay (AID 1918967; note: nearly all actives have a fitted effect of over 30% in size)
# How it was run: as §2
# [6] = Quantitative High-Throughput drug screen in 47 multiple myeloma cell lines against the NCATS MIPE library collection: KMS27_JCRB cell viability assay (AID 1918970); note: nearly all actives have a fitted effect of over 30% in size
# How it was run: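 CellTiter-Glo luminescence after 48 h drug exposure at 37 °C; 500 cells/well, 1536-well format, pin-tool compound addition; DMSO = 100%, media-only = 0% viability.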
# [7] = Quantitative High-Throughput drug screen in 47 multiple myeloma cell lines against the NCATS MIPE library collection: KMS12BM_JCRB cell viability assay (AID 1918971); note: nearly all actives have a fitted effect of over 35% in size
# How it was run: as §2
# [8] = Quantitative High-Throughput drug screen in 47 multiple myeloma cell lines against the NCATS MIPE library collection: KMS12PE_JCRB cell viability assay (AID 1918972); note: nearly all actives have a fitted effect of over 30% in size
# How it was run: as §2
# [9] = Quantitative High-Throughput drug screen in 47 multiple myeloma cell lines against the NCATS MIPE library collection: KMS20_JCRB cell viability assay (AID 1918973); note: nearly all actives have a fitted effect of over 45% in size
# How it was run: as §2
# [10] = Quantitative High-Throughput drug screen in 47 multiple myeloma cell lines against the NCATS MIPE library collection: KMS21BM_JCRB cell viability assay (AID 1918974); conditions: ATP luminescence, 48 h; viability: at 45.8 µM (top of the series) unless noted
# How it was run: as §2
# [11] = Quantitative High-Throughput drug screen in 47 multiple myeloma cell lines against the NCATS MIPE library collection: KMS26_JCRB cell viability assay (AID 1918975); note: nearly all actives have a fitted effect of over 45% in size
# How it was run: as §2
# [12] = Quantitative High-Throughput drug screen in 47 multiple myeloma cell lines against the NCATS MIPE library collection: MOLP8_DSMZ cell viability assay (AID 1918977); note: nearly all actives have a fitted effect of over 45% in size
# How it was run: (§3)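 qHTS format: cells plated (500/well), pin-dosed with MIPE 4.0 compounds, kept 48 h at 37 °C. Readout was CellTiter-Glo luminescence, median RLU.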
# [13] = Quantitative High-Throughput drug screen in 47 multiple myeloma cell lines against the NCATS MIPE library collection: NCIH929_DSMZ cell viability assay (AID 1918978); note: nearly all actives have a fitted effect of over 35% in size
# How it was run: as §3
# [14] = Quantitative High-Throughput drug screen in 47 multiple myeloma cell lines against the NCATS MIPE library collection: MM1S_ATCC cell viability assay (AID 1918980); note: nearly all actives have a fitted effect of over 45% in size
# How it was run: as §3
# [15] = Quantitative High-Throughput drug screen in 47 multiple myeloma cell lines against the NCATS MIPE library collection: MM1R_ATCC cell viability assay (AID 1918981); note: nearly all actives have a fitted effect of over 35% in size
# How it was run: as §3
# [16] = Quantitative High-Throughput drug screen in 47 multiple myeloma cell lines against the NCATS MIPE library collection: LP1_DSMZ cell viability assay (AID 1918982); note: nearly all actives have a fitted effect of over 35% in size
# How it was run: as §3
# [17] = Quantitative High-Throughput drug screen in 47 multiple myeloma cell lines against the NCATS MIPE library collection: Karpas25_ECACC cell viability assay (AID 1918968; note: nearly all actives have a fitted effect of over 35% in size)
# How it was run: as §2
# [18] = Quantitative High-Throughput drug screen in 47 multiple myeloma cell lines against the NCATS MIPE library collection: MMM1_PLB cell viability assay (AID 1918976); note: nearly all actives have a fitted effect of over 35% in size
# How it was run: as §3
# [19] = Quantitative High-Throughput drug screen in 47 multiple myeloma cell lines against the NCATS MIPE library collection: OCIMY1_PLB cell viability assay (AID 1918979); note: nearly all actives have a fitted effect of over 35% in size
# How it was run: as §3
# [20] = Quantitative High-Throughput drug screen in 47 multiple myeloma cell lines against the NCATS MIPE library collection: JIM1_ECACC cell viability assay (AID 1918964)
# How it was run: as §2
# Potency is the fitted concentration of half-maximal effect.
SMILES,Potency [1],Potency [2],Potency [3],Potency [4],Potency [5],Potency [6],Potency [7],Potency [8],Potency [9],Potency [10],Potency [11],Potency [12],Potency [13],Potency [14],Potency [15],Potency [16],Potency [17],Potency [18],Potency [19],Potency [20]
Cc1cc(Nc2cc(NC(=O)c3c(Cl)cccc3Cl)ccn2)nc(N)n1,8330 nM (active),469 nM (active),935 nM (active),743 nM (active),1050 nM (active),264 nM (active),18700 nM (active),166 nM (active),10500 nM (active),418 nM (active),16600 nM (active),23500 nM (active),9350 nM (active),209 nM (active),469 nM (active),418 nM (active),,,,
CN1CCN(c2ccc3nc(-c4c(N)c5c(F)cccc5[nH]c4=O)[nH]c3c2)CC1,2090 nM (active),13200 nM (active),1320 nM (active),20900 nM (active),7430 nM (active),7430 nM (active),16600 nM (active),5900 nM (active),1320 nM (active),4690 nM (active),29600 nM (active),5900 nM (active),2350 nM (active),16600 nM (active),13200 nM (active),,2640 nM (active),20900 nM (active),18700 nM (active),
Cc1nc(Nc2n[nH]c3c2CN(C(=O)N[C@H](CN(C)C)c2ccccc2)C3(C)C)c2sccc2n1,13.2 nM (active),46.9 nM (active),5.9 nM (active),4180 nM (active),1660 nM (active),,743 nM (active),,105 nM (active),,2960 nM (active),,148 nM (active),2640 nM (active),1050 nM (active),7.9 nM (active),526 nM (active),4690 nM (active),16600 nM (active),
CC[C@@]1(O)C(=O)OCc2c1cc1n(c2=O)Cc2cc3cc(O)ccc3nc2-1,590 nM (active),1660 nM (active),,1870 nM (active),148 nM (active),18.7 nM (active),,1050 nM (active),235 nM (active),,5260 nM (active),662 nM (active),296 nM (active),52.6 nM (active),66.2 nM (active),2640 nM (active),209 nM (active),11800 nM (active),1660 nM (active),235 nM (active)
COc1cc(Nc2ncc(F)c(Nc3ccc4c(n3)N(COP(=O)(O)O)C(=O)C(C)(C)O4)n2)cc(OC)c1OC,1480 nM (active),1660 nM (active),,,1660 nM (active),,,,1660 nM (active),743 nM (active),,,3720 nM (active),20900 nM (active),,,,,,1180 nM (active)
CC[C@H]1CN2CCc3cc(OC)c(OC)cc3[C@H]2C[C@@H]1C[C@@H]1NCCc2cc(OC)c(OC)cc21,166 nM (active),264 nM (active),52.6 nM (active),209 nM (active),264 nM (active),148 nM (active),209 nM (active),132 nM (active),590 nM (active),264 nM (active),187 nM (active),105 nM (active),469 nM (active),83.3 nM (active),187 nM (active),332 nM (active),118 nM (active),264 nM (active),833 nM (active),
O=C(NCCS(=O)(=O)c1ccc(C(F)(F)F)cn1)c1ccc(Cl)cc1,inactive,inactive,inactive,inactive,inactive,,23.5 nM (active),inactive,,,,inactive,inactive,inactive,,inactive,,inactive,inactive,
